Source: PubChem BioAssay (NCATS)
Values joined by “and” are separate entries in the source; they are usually repeats but may differ in a detail not shown here. Equal entries are not always repeated. Records with an inconclusive call do not appear. Entries that show only a call come without a potency. Active and inactive are the calls of the source. Unless noted, the call rests on the fitted dose curve.

Assays:
[1] = biological target: Bile acid receptor (Homo sapiens) (UniProt Q96RI1); test: qHTS assay for small molecule antagonists of farnesoid X receptor signaling (AID 588526)
Chain of Bile acid receptor (Homo sapiens) (Q96RI1 whole entry, looked up): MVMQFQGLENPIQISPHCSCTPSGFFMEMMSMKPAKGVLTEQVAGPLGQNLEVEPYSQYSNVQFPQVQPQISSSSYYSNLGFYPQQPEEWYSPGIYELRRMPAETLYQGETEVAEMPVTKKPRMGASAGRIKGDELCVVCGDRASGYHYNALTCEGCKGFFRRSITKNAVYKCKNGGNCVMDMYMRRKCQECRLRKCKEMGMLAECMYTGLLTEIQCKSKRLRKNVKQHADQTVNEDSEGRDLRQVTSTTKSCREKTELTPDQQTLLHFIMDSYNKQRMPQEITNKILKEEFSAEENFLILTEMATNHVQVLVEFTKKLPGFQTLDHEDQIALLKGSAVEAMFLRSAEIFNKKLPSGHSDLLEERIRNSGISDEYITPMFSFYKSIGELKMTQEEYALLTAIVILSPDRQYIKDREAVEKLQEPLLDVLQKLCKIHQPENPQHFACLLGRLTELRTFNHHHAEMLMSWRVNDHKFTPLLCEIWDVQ
Outline: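 Concentration-response titrations were fitted to the Hill equation for half-maximal inhibition and maximal response, with data normalised to 50 uM chenodeoxycholic acid and DMSO control wells. Cells: FXR-UAS-bla HEK293T, dialyzed FBS.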

[2] = biological target: Glucocorticoid receptor (Homo sapiens) (UniProt P04150); test: qHTS assay for small molecule agonists of glucocorticoid receptor signaling (AID 588532; active means well fitted curve in the direction sought with a large enough effect in the signal ratio, with a control signal flat; the % refers to the signal ratio); details: HeLa MMTV-bla, beta-lactamase ratio, agonist, 18 h; stronger effect = higher value; percent of dexamethasone control, DMSO zero
Chain of Glucocorticoid receptor (Homo sapiens) (P04150 whole entry, looked up): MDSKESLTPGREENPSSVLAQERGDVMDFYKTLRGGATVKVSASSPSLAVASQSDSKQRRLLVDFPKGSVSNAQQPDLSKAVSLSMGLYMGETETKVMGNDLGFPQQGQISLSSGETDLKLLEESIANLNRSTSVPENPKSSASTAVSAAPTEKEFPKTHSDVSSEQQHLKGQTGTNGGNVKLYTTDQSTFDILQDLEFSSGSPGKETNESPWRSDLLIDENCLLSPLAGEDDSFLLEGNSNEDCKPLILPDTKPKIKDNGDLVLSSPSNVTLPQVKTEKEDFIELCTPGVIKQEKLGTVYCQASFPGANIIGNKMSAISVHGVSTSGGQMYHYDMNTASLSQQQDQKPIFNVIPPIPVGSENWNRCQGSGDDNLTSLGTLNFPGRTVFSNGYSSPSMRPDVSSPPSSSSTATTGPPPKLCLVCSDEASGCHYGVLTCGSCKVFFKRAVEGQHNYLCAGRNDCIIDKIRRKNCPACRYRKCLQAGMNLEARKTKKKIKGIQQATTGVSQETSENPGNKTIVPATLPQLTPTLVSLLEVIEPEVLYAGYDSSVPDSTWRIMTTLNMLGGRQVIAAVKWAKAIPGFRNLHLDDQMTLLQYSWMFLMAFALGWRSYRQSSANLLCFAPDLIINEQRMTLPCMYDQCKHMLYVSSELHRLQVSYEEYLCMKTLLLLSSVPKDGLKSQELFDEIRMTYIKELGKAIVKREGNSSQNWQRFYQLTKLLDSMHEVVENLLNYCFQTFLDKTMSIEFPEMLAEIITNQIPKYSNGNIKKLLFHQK
Outline: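 MMTV-bla HeLa, beta-lactamase reporter; medium with 1% charcoal/dextran-stripped FBS; cpds up to 92 uM, 18 h, 37 C; CCF4 readout 460/530 nm; Hill fit → EC50, efficacy vs 0.1 uM dexamethasone = 100%.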

[3] = biological target: Glucocorticoid receptor (Homo sapiens) (UniProt P04150); test: qHTS assay for small molecule antagonists of glucocorticoid receptor signaling (AID 588533; active means well fitted inhibition curve with a large enough effect in the signal ratio, with a control signal flat, not every such curve was filed as active; the % refers to the signal ratio;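 further: cells stimulated with 2 nM dexamethasone as agonist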)
Outline: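 Antagonist-mode qHTS: compound titrations added to GRE-bla HeLa cells, then dexamethasone 2 nM final; 18 h, 37 C. CCF4 FRET fluorescence normalized to dexamethasone and DMSO; IC50 from Hill fit.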

[4] = biological target: Vitamin D3 receptor (Homo sapiens) (UniProt P11473); test: qHTS assay for small molecule antagonists of vitamin D receptor signaling (AID 588541);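 further: receptor activated by calcitriol during compound treatment; series mostly up to about 77 µM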
Chain of Vitamin D3 receptor (Homo sapiens) (P11473 whole entry, looked up): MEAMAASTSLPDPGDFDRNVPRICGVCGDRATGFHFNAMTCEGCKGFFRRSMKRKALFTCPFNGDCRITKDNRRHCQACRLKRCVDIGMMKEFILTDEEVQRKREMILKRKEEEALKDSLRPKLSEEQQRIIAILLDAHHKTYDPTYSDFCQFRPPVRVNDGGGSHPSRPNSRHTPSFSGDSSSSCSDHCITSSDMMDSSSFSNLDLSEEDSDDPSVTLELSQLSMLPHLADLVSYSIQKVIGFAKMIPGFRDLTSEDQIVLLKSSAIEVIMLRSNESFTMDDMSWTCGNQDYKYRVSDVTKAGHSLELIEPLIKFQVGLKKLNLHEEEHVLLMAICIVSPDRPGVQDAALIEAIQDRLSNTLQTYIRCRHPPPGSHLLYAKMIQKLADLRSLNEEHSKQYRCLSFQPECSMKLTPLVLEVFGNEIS
Outline: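 VDR-UAS-bla HEK293T cells (2000/well, 2% charcoal-stripped FBS) were treated with titrated compounds plus 1-alpha,25-dihydroxyvitamin D3 (50 nM or 3 nM final) for 16 h at 37 C. CCF4 beta-lactamase fluorescence was read; Hill fits gave IC50.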

[5] = qHTS assay for small molecule agonists of the antioxidant response element (ARE) signaling pathway (AID 651741; active means well fitted activation curve with a large enough effect in the signal ratio; the % refers to the signal ratio; further: potency means the concentration at half of the fitted maximal effect)
Outline: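 ARE-bla HepG2 cells (beta-lactamase reporter under ARE control) were plated at 2,000 cells/well, preincubated 5 h at 37 C/5% CO2, then treated with DMSO-dissolved compounds for 16 h at 37 C; LiveBLAzer B/G FRET substrate added, fluorescence read after 2 h at room temperature.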

[6] = qHTS assay for small molecule antagonists of peroxisome proliferator-activated receptor delta signaling (AID 588535; active means well fitted inhibition curve with a large enough effect in the signal ratio, with a control signal flat, not every such curve was filed as active; the % refers to the signal ratio;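 on max response: cells co-treated with a PPAR-delta agonist as stimulator during compound exposure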); details: HEK293T PPARd-UAS-bla, beta-lactamase FRET ratio, 18 h; 460 nm channel
Outline: (§1)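 GeneBLAzer PPAR-delta-UAS-bla HEK293T cells in medium with 2% charcoal/dextran FBS were preincubated 5 hrs at 37 C, then given compounds, incubated 18 hrs at 37 C, and read by CCF4 beta-lactamase fluorescence; IC50 from Hill fits.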

[7] = biological target: Peroxisome proliferator-activated receptor delta (Homo sapiens) (UniProt Q03181); test: as above
Chain of Peroxisome proliferator-activated receptor delta (Homo sapiens) (Q03181 whole entry, looked up): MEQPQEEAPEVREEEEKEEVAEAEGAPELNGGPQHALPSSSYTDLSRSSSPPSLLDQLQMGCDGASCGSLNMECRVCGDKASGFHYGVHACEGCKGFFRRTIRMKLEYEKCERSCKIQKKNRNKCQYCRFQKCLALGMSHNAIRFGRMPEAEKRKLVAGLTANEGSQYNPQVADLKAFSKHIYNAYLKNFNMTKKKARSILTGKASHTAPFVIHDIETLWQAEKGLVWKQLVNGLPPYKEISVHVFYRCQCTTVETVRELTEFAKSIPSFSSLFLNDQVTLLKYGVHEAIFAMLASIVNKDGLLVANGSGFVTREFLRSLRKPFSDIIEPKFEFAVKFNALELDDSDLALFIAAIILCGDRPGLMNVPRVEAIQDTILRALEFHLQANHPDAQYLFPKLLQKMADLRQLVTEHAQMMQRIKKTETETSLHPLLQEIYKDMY
Outline: as §1

[8] = biological target: Androgen receptor (Homo sapiens) (UniProt P10275); test: qHTS assay for small molecule agonists of androgen receptor signaling (AID 588515; active means well fitted curve in the direction sought with a large enough effect in the signal ratio, with a control signal flat; the % refers to the signal ratio); details: AR-UAS-bla HEK293, beta-lactamase ratio, agonist 16 h; activation: stronger effect = higher value
Chain of Androgen receptor (Homo sapiens) (P10275 whole entry, looked up): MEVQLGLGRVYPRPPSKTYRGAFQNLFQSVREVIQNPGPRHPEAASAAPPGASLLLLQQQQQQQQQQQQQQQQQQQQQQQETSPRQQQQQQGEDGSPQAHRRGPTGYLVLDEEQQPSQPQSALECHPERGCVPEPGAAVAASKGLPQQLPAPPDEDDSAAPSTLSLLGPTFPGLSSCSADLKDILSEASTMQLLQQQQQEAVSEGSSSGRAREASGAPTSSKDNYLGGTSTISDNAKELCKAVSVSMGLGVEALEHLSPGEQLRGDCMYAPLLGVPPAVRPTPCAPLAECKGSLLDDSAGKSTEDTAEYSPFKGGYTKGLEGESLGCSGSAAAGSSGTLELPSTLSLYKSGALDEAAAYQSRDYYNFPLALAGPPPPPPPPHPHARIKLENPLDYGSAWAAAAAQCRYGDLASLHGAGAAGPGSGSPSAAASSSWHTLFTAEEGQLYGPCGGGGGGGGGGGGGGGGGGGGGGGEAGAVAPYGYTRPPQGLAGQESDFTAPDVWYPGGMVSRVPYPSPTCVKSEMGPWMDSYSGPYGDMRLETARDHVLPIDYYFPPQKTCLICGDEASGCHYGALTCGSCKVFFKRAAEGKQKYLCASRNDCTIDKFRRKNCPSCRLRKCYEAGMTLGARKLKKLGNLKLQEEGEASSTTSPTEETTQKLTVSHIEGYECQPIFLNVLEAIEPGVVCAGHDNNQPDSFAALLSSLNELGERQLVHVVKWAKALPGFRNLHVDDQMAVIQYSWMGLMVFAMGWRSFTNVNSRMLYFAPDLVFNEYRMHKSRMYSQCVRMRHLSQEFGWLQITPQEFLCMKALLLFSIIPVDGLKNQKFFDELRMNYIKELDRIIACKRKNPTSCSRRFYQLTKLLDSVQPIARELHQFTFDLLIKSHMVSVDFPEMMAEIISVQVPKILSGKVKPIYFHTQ
Outline: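 EC50 and efficacy came from Hill fits of titrations (up to 92 uM) normalized to 30 nM R1881 as 100% and DMSO as 0%. Compound exposure was 16 h at 37 C on AR-UAS-bla HEK293 cells, with a 405/460/530 nm CCF4 fluorescence read.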

[9] = biological target: Androgen receptor (Homo sapiens) (UniProt P10275); test: qHTS assay for small molecule antagonists of androgen receptor signaling (AID 588516; active means well fitted curve in the direction sought with a large enough effect in the signal ratio, with a control signal flat, not every such curve was filed as active; the % refers to the signal ratio)
Outline: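 AR-UAS-bla-GripTite HEK 293 cells (2000/well, 5 h at 37 C) received compound titrations, then R1881 at 10 nM final; after 16 h at 37 C, CCF4 dye 2 h RT, beta-lactamase fluorescence read; IC50 from Hill fits.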

Structure (SMILES)	Potency [1]	activation [2]	Potency [3]	Potency [4]	Potency [5]	max response [6]	Potency [7]	activation [8]	outcome [9]
CC(C)(C)c1ccc(O)c(C(C)(C)C)c1	inactive	-9.25% (inactive)	inactive	inactive					
COc1ccc(OC)c(OC)c1	inactive	0.211% (inactive)		inactive	inactive				
CC1(C)C(=O)NC(=O)N1CO		-5.05% (inactive)	inactive	inactive		11.7%	inactive		
CC(C)(C)c1cccc(C(C)(C)C)c1O	inactive	-7.64% (inactive)	inactive		inactive	-24.3%	inactive		
Cc1ccc(N=Nc2c(O)ccc3ccccc23)c(C)c1		-16.9% (inactive)		inactive	7.7 µM (active)	9.29%	inactive	-2.14% (inactive)	inactive
CCCCCCCCC(=O)O		1.63% (inactive)	inactive			-26.9%	inactive		
CCCCCCCCCCO		-0.536% (inactive) and 2.82% (inactive)	inactive		inactive				
Cn1sccc1=O	inactive	2.87% (inactive)	inactive	inactive		-3.21%	inactive		
C[Si]1(C)O[Si](C)(C)O[Si](C)(C)O[Si](C)(C)O[Si](C)(C)O1		5.87% (inactive)	inactive		inactive	5.15%	inactive		
C=C[Si](OCCOC)(OCCOC)OCCOC	inactive	-9.96% (inactive)	inactive	inactive	inactive	25.9%	inactive		
O=C(O)c1cccc(C(=O)O)c1		-2.7% (inactive)	inactive		inactive	-2.92%	inactive		
CC(C)c1ccc(C(C)C)cc1	inactive	1.07% (inactive)	inactive		inactive				
CCOC(=O)C1=NN(c2ccc(Cl)cc2Cl)C(C)(C(=O)OCC)C1 (centres undefined)		-2.41% (inactive)	inactive	inactive	inactive			-14.3% (inactive)	inactive
Cl[Si](Cl)(c1ccccc1)c1ccccc1	inactive	0.877% (inactive)	inactive		54.5 µM (active)	5.91%	inactive		
CSC(=O)c1cccc2nnsc12		-11.5% (inactive)		inactive		21.6%	inactive	-3.36% (inactive)	inactive
CCCCNS(=O)(=O)c1ccccc1	inactive	-1.82% (inactive)	inactive	inactive					
Nc1nc(N)nc(-c2ccccc2)n1		-8.55% (inactive)	inactive		inactive	20.7%	inactive		
CCCCCCCCCCCCO	inactive			inactive	inactive	3.59%	inactive		

Structure (SMILES)	Potency [1]	activation [2]	Potency [3]	Potency [4]	Potency [5]	max response [6]	Potency [7]	activation [8]	outcome [9]
CCCCCCCCCCCCCO		0.908% (inactive)	inactive	inactive	48.6 µM (active)	18.2%	inactive		
CCC(=O)C1C(=O)CC(C(=O)O)CC1=O (centres undefined)	inactive	6.99% (inactive)						-3.36% (inactive)	
O=C(O)c1ccc(C(=O)O)c(C(=O)O)c1		-1.87% (inactive)				-62.8%	inactive	-3.3% (inactive)	inactive
NCCCCCCCCCCC(=O)O			inactive	inactive	inactive	0.715%	inactive	0.655% (inactive)	inactive
COC(=O)c1ccccc1C(=O)O		-3.15% (inactive)	inactive	inactive	inactive	47.6%	inactive		
CC(C)c1ccc2cc(C(C)C)ccc2c1		-1.13% (inactive)		inactive				-3.98% (inactive)	inactive
O=C(c1ccc(Cl)cc1)c1ccc(Cl)cc1				inactive		24.6%	inactive	19.9% (inactive)	inactive
CC1(C)C(C=C(Cl)Cl)[C@H]1C(=O)OCc1cccc(Oc2ccccc2)c1 (some centres undefined)				inactive		35.5%	inactive	-0.893% (inactive)	inactive
COC(=O)c1cccc(C(=O)OC)c1				inactive		-2.46%	inactive	-4.83% (inactive)	inactive
C/C=C/C=C/CCCCCCCO		-6.08% (inactive)	inactive	inactive	inactive	19.3%	inactive		
CCCCOCCOCCOC(C)=O		-1.04% (inactive)	inactive		inactive	11.1%	inactive		
Oc1ccc2ccccc2c1N=Nc1ccccc1	inactive				3.06 µM (active)				
CC(=O)OC1CCC(C(C)(C)C)CC1 (centres undefined)		-9.53% (inactive)	inactive		inactive	-10.4%	inactive	3% (inactive)	inactive
C[Si](C)(C)N[Si](C)(C)C		-9.44% (inactive)	inactive	inactive					
CCCCCCCCCCCCCCCCN(C)C		-11.7% (inactive)	inactive		inactive	-16.5%	inactive	8.77% (inactive)	inactive
CC(C)Cc1c(C(=O)O)c(C(F)F)nc(C(F)(F)F)c1C1=NCCS1	inactive		inactive	inactive	inactive	45.9%	inactive	-2.77% (inactive)	inactive
CCOC(=O)COc1cc(-n2ncc(C(F)(F)F)c(C)c2=O)c(F)cc1Cl		13.3% (inactive)		inactive		-4.58%	inactive	-1.68% (inactive)	
C=C(C)C(=O)OCCCCCCCCCCCCCCCC		0.746% (inactive)	inactive	inactive	inactive	-9.92%	inactive	10.8% (inactive)	inactive
